Laboratory results: PubChem BioAssay (NCI)
Compounds without any hit were thinned out: in the full panel of roughly 79,000, 15% have a hit. The source made the active and inactive calls. Cut-off read from the data, not from the text of the source: active = growth inhibition above about 70%; inactive = the rest.

Assays:
[1] = NCI Yeast Anticancer Drug Screen. Data for the mec2-1 strain (AID 157); conditions: S. cerevisiae mec2-1 strain, hits give high values
Outline: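 Growth inhibition is read against vehicle-treated controls after compound exposure of the mec2-1 yeast strain, which is defective in DNA damage repair or cell cycle control.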

[2] = NCI Yeast Anticancer Drug Screen. Data for the rad14 strain (AID 159);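 note: 0% = growth of vehicle-treated control cultures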; conditions: S. cerevisiae rad14 strain growth inhibition, hits give high values
Outline: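 Yeast cells carrying a defined DNA-repair defect were exposed to compounds, and growth inhibition was calculated relative to vehicle-treated control cultures.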

[3] = NCI Yeast Anticancer Drug Screen. Data for the sgs1 mgt1 strain (AID 161);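 note: 0% = growth of cultures given vehicle only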; conditions: S. cerevisiae sgs1 mgt1 strain, hits give high values
Outline: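 This yeast growth screen uses a strain with defined DNA-repair lesions; compound-treated growth is compared with vehicle-treated growth.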

[4] = NCI Yeast Anticancer Drug Screen. Data for the CLN2oe strain (AID 163);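 note: 0% = growth of vehicle-only control cultures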; conditions: S. cerevisiae CLN2oe strain, hits give high values
Outline: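 Compound-treated yeast; growth vs vehicle ctrl = % inhibition. Genetically altered strain (cell-cycle control).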

[5] = NCI Yeast Anticancer Drug Screen. Data for the cln2 rad14 strain (AID 165);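 note: 0% = growth equal to vehicle treated cultures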; conditions: S. cerevisiae cln2 rad14 strain, hits give high values
Outline: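 Growth inhibition, relative to vehicle-treated controls, is the read-out. The test organism is a yeast strain with defined genetic alterations, cln2 rad14.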

[6] = NCI Yeast Anticancer Drug Screen. Data for the bub3 strain (AID 167); conditions: S. cerevisiae bub3 mutant strain, hits give high values
Outline: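 Compounds were applied to a genetically altered yeast strain carrying a cell-cycle control defect. Growth inhibition was scored against vehicle-treated controls.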

[7] = NCI Yeast Anticancer Drug Screen. Data for the mlh1 strain (AID 171);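 note: 0% = growth of vehicle-treated control cultures of the same strain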; conditions: S. cerevisiae mlh1 strain growth inhibition, hits give high values
Outline: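 Compounds are applied to a genetically altered yeast strain, and its growth is compared with that of vehicle-treated cultures to give percent inhibition.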

[8] = NCI Yeast Anticancer Drug Screen. Data for the sgs1 strain (AID 173);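 note: 0% = growth of vehicle-only control cultures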; conditions: S. cerevisiae sgs1 mutant, hits give high values
Outline: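 Compounds applied to genetically altered yeast; growth compared with vehicle-treated cultures to give % inhibition.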

[9] = NCI Yeast Anticancer Drug Screen. Data for the mlh1 rad18 strain (AID 175); conditions: S. cerevisiae mlh1 rad18 strain growth inhibition, hits give high values
Outline: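 Cells of a genetically altered yeast strain, deficient in DNA damage repair, were treated with compound. Their growth was then compared with that of vehicle-treated cultures to give inhibition.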

[10] = NCI Yeast Anticancer Drug Screen. Data for the rad52 strain (AID 147);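 note: 0% = growth of vehicle-treated control cultures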; conditions: S. cerevisiae rad52 mutant growth inhibition, hits give high values
Outline: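 DNA repair-defective yeast; compound exposure; growth scored against vehicle controls.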

[11] = NCI Yeast Anticancer Drug Screen. Data for the wt1 strain (AID 149);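 note: 0% = growth of vehicle-treated wt1 cultures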; conditions: S. cerevisiae wt1 strain (SPY 50644) growth inhibition, hits give high values
Outline: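 Yeast wt1 strain exposed to compounds; growth inhibition measured relative to vehicle-treated controls.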

[12] = NCI Yeast Anticancer Drug Screen. Data for the rad50EPP+ strain (AID 151);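 note: 0% = growth of vehicle-treated control cultures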; conditions: S. cerevisiae rad50 mutant strain, hits give high values
Outline: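 rad50EPP+ yeast treated with test compounds. Readout: growth vs vehicle control.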

[13] = NCI Yeast Anticancer Drug Screen. Data for the mgt1 strain (AID 153); conditions: S. cerevisiae mgt1 mutant growth inhibition, hits give high values
Outline: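 Growth inhibition relative to vehicle controls was scored for the mgt1 yeast strain after compound exposure.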

[14] = NCI Yeast Anticancer Drug Screen. Data for the rad50 strain (AID 155);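 note: 0% = growth of vehicle-only cultures of the same strain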; conditions: S. cerevisiae rad50 strain growth inhibition, hits give high values
Outline: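 Yeast carrying a defined DNA repair defect were exposed to test compounds, and growth was compared with vehicle-treated controls to give percent inhibition.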

[15] = NCI Yeast Anticancer Drug Screen. Data for the wt2 strain (AID 169);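 note: 0% = growth of vehicle-treated yeast cultures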; conditions: S. cerevisiae wt2 strain growth inhibition, hits give high values
Outline: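 Compound exposure of yeast; growth compared with vehicle controls; inhibition reported.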

[16] = NCI Yeast Anticancer Drug Screen. Data for the rad18 strain (AID 177); conditions: S. cerevisiae rad18 mutant growth inhibition, hits give high values
Outline: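 Compounds are applied to a repair-deficient yeast strain, and growth is compared with that of vehicle-treated cultures to give percent inhibition.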

[17] = at 5.0 µM (retest, dose inferred, filed as 0.5)
[18] = at 50.0 µM (retest, dose inferred, filed as 5.0)

Measured: growth inhibition

O=C1OC(CCl)CN1/N=C/c1ccc([N+](=O)[O-])o1 (centres undefined)
active: [1]; [18] 76% | [2]; at 100.0 µM 71% | [3]; [18] 89% | [3]; at 50.0 µM 71.9% | [5]; [18] 73% | [6]; [18] 70% | [8]; at 33.0 µM 83% | [8]; at 100.0 µM 95% | [9]; [18] 92% | [9]; at 50.0 µM 87.9%
inactive: [1]; [17] 9% | [1]; at 11.0 µM 0% | [1]; at 33.0 µM 7% | [1]; at 50.0 µM 44.2% | [1]; at 100.0 µM 19% | [2]; at 1.2 µM -7% | [2]; at 3.7 µM 0% | [2]; at 11.0 µM 14% | [2]; at 33.0 µM 38% | [3]; [17] 35% | [4]; at 1.2 µM -7% | [4]; at 3.7 µM -8% | [4]; at 11.0 µM -6% | [4]; at 33.0 µM -7% | [4]; at 100.0 µM -2% | [5]; [17] 4% | [5]; at 50.0 µM 47.1% | [6]; at 1.2 µM -8% | [6]; at 3.7 µM -4% | [6]; [17] 1% | [6]; at 11.0 µM -5% | [6]; at 33.0 µM 2% | [6]; at 50.0 µM 10% | [6]; at 100.0 µM 16% | [7]; at 1.2 µM -9% | [7]; at 3.7 µM -4% | [7]; at 11.0 µM -1% | [7]; at 33.0 µM 14% | [7]; at 100.0 µM 69% | [8]; at 1.2 µM -6% | [8]; at 3.7 µM 9% | [8]; at 11.0 µM 49% | [9]; [17] 66%

O=C(c1cc(Br)ccc1O)c1cc(Br)ccc1O
active: [10]; at 3.7 µM 80% | [10]; at 11.0 µM 99% | [10]; at 33.0 µM 99% | [10]; at 100.0 µM 99% | [11]; at 3.7 µM 78% | [11]; at 11.0 µM 99% | [11]; at 33.0 µM 100% | [11]; at 100.0 µM 100% | [12]; at 11.0 µM 90% | [12]; at 33.0 µM 99% | [12]; at 100.0 µM 99% | [13]; at 3.7 µM 95% | [13]; at 11.0 µM 99% | [13]; at 33.0 µM 100% | [13]; at 100.0 µM 100% | [14]; at 11.0 µM 99% | [14]; at 33.0 µM 99% | [14]; [18] 99% | [14]; at 50.0 µM 99.3% | [14]; at 100.0 µM 99% | [1]; at 3.7 µM 97% | [1]; at 11.0 µM 99% | [1]; at 33.0 µM 100% | [1]; [18] 100% | [1]; at 50.0 µM 99.5% | [1]; at 100.0 µM 100% | [2]; at 11.0 µM 99% | [2]; at 33.0 µM 100% | [2]; at 100.0 µM 98% | [3]; [18] 97% | [3]; at 50.0 µM 99.4% | [4]; at 3.7 µM 96% | [4]; at 11.0 µM 100% | [4]; at 33.0 µM 99% | [4]; at 100.0 µM 99% | [5]; [18] 98% | [5]; at 50.0 µM 98.7% | [6]; at 3.7 µM 90% | [6]; at 11.0 µM 99% | [6]; at 33.0 µM 99% | [6]; [18] 99% | [6]; at 50.0 µM 99.2% | [6]; at 100.0 µM 99% | [15]; at 3.7 µM 87% | [15]; at 11.0 µM 99% | [15]; at 33.0 µM 100% | [15]; at 100.0 µM 100% | [7]; at 3.7 µM 93% | [7]; at 11.0 µM 99% | [7]; at 33.0 µM 100% | [7]; at 100.0 µM 100% | [9]; [18] 99% | [9]; at 50.0 µM 99.4% | [16]; at 3.7 µM 89% | [16]; at 11.0 µM 99% | [16]; at 33.0 µM 99% | [16]; at 100.0 µM 99%
inactive: [10]; at 1.2 µM 13% | [11]; at 1.2 µM 9% | [12]; at 1.2 µM 16% | [12]; at 3.7 µM 47% | [13]; at 1.2 µM 38% | [14]; at 1.2 µM 13% | [14]; at 3.7 µM 67% | [14]; [17] 2% | [1]; at 1.2 µM 29% | [1]; [17] 20% | [2]; at 1.2 µM 8% | [2]; at 3.7 µM 40% | [3]; [17] 22% | [4]; at 1.2 µM 34% | [5]; [17] -3% | [6]; at 1.2 µM 17% | [6]; [17] 5% | [15]; at 1.2 µM 12% | [7]; at 1.2 µM 23% | [9]; [17] 45% | [16]; at 1.2 µM 32%

O=C1C(Nc2ccccc2)=C(Oc2ccccc2)C(=O)c2ccccc21
inactive: [10]; at 1.2 µM -3% | [10]; at 3.7 µM -6% | [10]; at 11.0 µM 1% | [10]; at 33.0 µM 23% | [10]; at 100.0 µM 32% | [11]; at 1.2 µM 3% | [11]; at 3.7 µM -10% | [11]; at 11.0 µM 7% | [11]; at 33.0 µM -4% | [11]; at 100.0 µM 14% | [12]; at 1.2 µM 5% | [12]; at 3.7 µM 20% | [12]; at 11.0 µM 28% | [12]; at 33.0 µM 58% | [12]; at 100.0 µM 60% | [13]; at 1.2 µM 5% | [13]; at 3.7 µM -2% | [13]; at 11.0 µM 2% | [13]; at 33.0 µM 1% | [13]; at 100.0 µM -1% | [14]; at 1.2 µM -6% | [14]; at 3.7 µM -11% | [14]; [17] -1% | [14]; at 11.0 µM -5% | [14]; at 33.0 µM 27% | [14]; [18] 26% | [14]; at 50.0 µM 23.7% | [14]; at 100.0 µM 38% | [1]; at 1.2 µM 2% | [1]; at 3.7 µM 1% | [1]; [17] 3% | [1]; at 11.0 µM 6% | [1]; at 33.0 µM 3% | [1]; [18] 20% | [1]; at 50.0 µM 24.4% | [1]; at 100.0 µM 2% | [2]; at 1.2 µM 13% | [2]; at 3.7 µM 0% | [2]; at 11.0 µM 4% | [2]; at 33.0 µM 9% | [2]; at 100.0 µM -15% | [3]; [17] -2% | [3]; [18] 17% | [3]; at 50.0 µM 16.4% | [4]; at 1.2 µM -6% | [4]; at 3.7 µM -2% | [4]; at 11.0 µM 1% | [4]; at 33.0 µM -1% | [4]; at 100.0 µM -4% | [5]; [17] -7% | [5]; [18] 1% | [5]; at 50.0 µM 5.25% | [6]; at 1.2 µM 3% | [6]; at 3.7 µM 9% | [6]; [17] 16% | [6]; at 11.0 µM 23% | [6]; at 33.0 µM 55% | [6]; [18] 59% | [15]; at 1.2 µM -10% | [15]; at 3.7 µM 0% | [15]; at 11.0 µM 11% | [15]; at 33.0 µM 35% | [15]; at 100.0 µM 29% | [7]; at 1.2 µM -5% | [7]; at 3.7 µM 0% | [7]; at 11.0 µM 1% | [7]; at 33.0 µM 0% | [7]; at 100.0 µM 0% | [9]; [17] -3% | [9]; [18] 30% | [9]; at 50.0 µM 58.8% | [16]; at 1.2 µM -4% | [16]; at 3.7 µM 4% | [16]; at 11.0 µM 4% | [16]; at 33.0 µM 14% | [16]; at 100.0 µM 1%
active: [6]; at 50.0 µM 82.5% | [6]; at 100.0 µM 70%
